# About 2,700 (4%) of roughly 68,000 compounds showed an effect of 50% or more. The full list was thinned out, with strong results kept by preference.
# System: Plasmodium berghei
# Experiment: Screen against P. berghei liver stage (PbLuc), transformed with Luciferase, at 2uM
# Assay type: functional, HepG2
# Settings: tested at 2 uM
row,Compound,INHIBITION [%]
1,O=C(NCCCn1cccn1)N1CCCC1c1ccsc1 (configuration not stated),16.21
2,Cn1cc(CNC2CCc3ncnn3C2)c(-c2ccncc2)n1 (configuration not stated),49.88
3,Cc1ccc(-c2nnc(CN3CCOC(Cn4cccn4)C3)o2)cc1 (configuration not stated),-47.05
4,O=C(Cn1ccc2cc(Br)ccc21)NCc1ccc(C(=O)O)cc1,18.15
5,CCN(c1ccc(C(=O)N2CCCC(C)C2)cc1)S(=O)(=O)CC (configuration not stated),-2.82
6,c1cncc(CN2CCCn3nnc(COCC4CC4)c3C2)c1,34.37
7,CNC(=O)C1CN(C(=O)Cc2ccc(OC)cc2)Cc2cn(C)nc21 (configuration not stated),1.75
8,COC(=O)c1cccc2nc([C@H]3CCN(C4CCN(C)CC4)C3)oc12,21.06
9,Cc1cc(C(=O)N(C)Cc2cccs2)nc(N2CCCC2)n1,50.9
10,COc1ccc(CNC(=O)CCn2cc(C)cn2)cc1C,-14.47
11,COCCCNC(=O)c1cc(-c2cnc(N(C)C)nc2)cn1CC1CC1,58.6
12,CC(C)CC(CNC(=O)NCc1cc[nH]n1)N1CCOCC1 (configuration not stated),40.29
13,COC(=O)c1ccc(C(=O)NS(=O)(=O)c2cncc(Br)c2)cc1,-8.83
14,Cc1nnc(CN2CCC(Oc3ccc(F)cc3)CC2)o1,-4.89
15,CCCNC(=O)C1CCN(Cc2csc(CC)n2)CC1,36.64
16,COc1ncc(C(=O)NCc2ccc(Br)cc2)cn1,18.8
17,O=C1O[C@@H]2CN(c3ccccn3)C[C@@H]2N1CCCc1ccc(F)cc1,12.55
18,COc1ccccc1C1CCN(c2ccc3cc[nH]c3n2)CC1,76.27
19,Cc1ccc(C(CNCc2ncc[nH]2)N2CCOCC2)s1 (configuration not stated),6.4
20,CC[C@@H]1N(Cc2ccc(C)s2)CCC[C@]12CCC(=O)N2C,20.42
21,Cc1cccc(NC2CCN(C(=O)Nc3ccccn3)CC2)n1,-7.13
22,CCn1c(NCc2cccnc2)nc2c(C)nn(C)c2c1=O,24.79
23,CCn1cc(NC(=O)NCC(C)N(C)C)cn1 (configuration not stated),-3.58

row,Compound,INHIBITION [%]
1,CC(C)(C)CC(NC(=O)N1CCC(C(N)=O)CC1)C(F)(F)F (configuration not stated),4.34
2,COc1ncnc2c1CCN(C(=O)NCc1cccnc1)CC2,46.02
3,COc1cccc(S(=O)(=O)NC(=O)COC2CCCCC2)c1,-1.02
4,CCn1ccnc1CN1CCN(Cc2ccc(C#N)cc2)CC1,71.23
5,COCc1nnc(C(=O)N(C)Cc2ccc(OC)cc2)o1,14.55
6,O=C(c1cc(C2CC2)[nH]n1)N1CCN(Cc2ccccc2)CC1,5.52
7,O=C1COc2c(cccc2C(=O)N2CCCC2Cn2cccn2)N1 (configuration not stated),24.56
8,Cc1noc(C)c1CN1CC2(CCCCN2C)CC1=O (configuration not stated),21.57
9,O[C@@H]1C[C@@H](c2nc(-c3cccnc3)no2)N(C2CCOCC2)C1,-14.24
10,Cn1ccnc1-c1cnn(CC(=O)Nc2ccnn2C)c1,35.13
11,CCN(Cc1cccc(C(N)=O)c1)c1ccccc1,36.74
12,CCc1nc(CN2CCN(C(=O)c3cc(C)nn3C)CC2)cs1,53.98
13,O=C(c1ccco1)N1Cc2cnn(CC3CC3)c2C(COCC2CC2)C1 (configuration not stated),14.09
14,Cc1cnn(CC(C)NCc2nc(-c3cccnc3)no2)c1 (configuration not stated),-36.24
15,COC(=O)c1cccc(S(=O)(=O)NC(=O)c2ccccc2F)c1,0
16,COc1ccccc1CC(=O)N1CCCC(n2nc(C)cc2C)C1 (configuration not stated),-7.5
17,CCCC(NC(=O)c1cc(C)ccc1O)c1nnn[nH]1 (configuration not stated),-7.9
18,CN(C)C(=O)CN1CCOCC2(CCN(CC3CCOC3)CC2)C1 (configuration not stated),82.53
19,O=C1CCNc2ncc(-c3ccccc3Cl)cc2CN1C1CC1,18.48
20,CC(C)C(Sc1ccccc1)C(=O)N(C)Cc1nnc2n1CCC2 (configuration not stated),64.39
21,Cc1cnn(CC2CCCCN2CC(=O)NCc2ccccn2)c1 (configuration not stated),16.6
22,CC1CCc2nc(O)c(C(=O)NCCc3cccs3)cc2C1 (configuration not stated),53.61
23,CC(=O)N1CCS(=O)(=O)[C@@H]2CCN(CC(C)C)CC[C@@H]21,60

row,Compound,INHIBITION [%]
1,CCN1CCCC1CNCc1cc2cc(OC)ccc2[nH]c1=O (configuration not stated),42.49
2,CC(C)c1nnc2n1CC(CNC/C=C/c1ccccc1)CC2 (configuration not stated),4.8
3,Cc1n[nH]c(C2CN(CC(=O)NCCc3ccc(F)cc3)CCO2)n1 (configuration not stated),5.47
4,CCNC(=O)CN1CCCC(c2ccc(C(=O)O)cc2)C1 (configuration not stated),2.06
5,Cc1cc(C(=O)N2CCN(S(C)(=O)=O)[C@@H](C)C2)c(F)cc1F,1.27
6,COCCN1CCCC(O)(CN2CCN(c3cc(C)ccn3)CC2)C1=O (configuration not stated),17.6
7,CN(Cc1cccc(O)c1)C(=O)c1ccc(CCC(C)(C)O)cc1,19.75
8,Cc1nc(CCCC(=O)Nc2cccc(N3CCNC3=O)c2)cs1,-33.58
9,Cc1ncsc1C(=O)N1CCN(Cc2ccccc2)CC1C (configuration not stated),-12.06
10,CCc1nc(CN2CCCN(C(=O)c3ccccc3)CC2)cs1,-10.44
11,COc1ccnc(N2CCN(C(=O)Cc3ccsc3)CC2)n1,25.61
12,CC1CCN(CC(O)CNc2ccccn2)CC1 (configuration not stated),39.95
13,Cc1cc(C(=O)NCCC(=O)N2CCCc3ccccc32)no1,12.39
14,CC(=O)N1CC[C@H]2OCC[C@@]2(C(=O)NCc2cnc(C)cn2)C1,-41.74
15,Cn1cc(CN2CCCC(c3nc(O)cc(-c4cccs4)n3)C2)cn1 (configuration not stated),32.24
16,CN(C(=O)c1cccc(C#N)c1)c1nnc(C2CCOC2)s1 (configuration not stated),53.95
17,O=C(NCCCO)c1nnsc1-c1ccc(Cl)cc1,34.52
18,FC(F)(F)c1n[nH]c2c1CN(Cc1cn3ccccc3n1)CC2,-7.14
19,CC(=O)Nc1cccc(C(=O)Nc2cnc3n2CCCC3)c1,19.61
20,c1ccc(-c2nc(CN3CCOC(Cn4cccn4)C3)co2)cc1 (configuration not stated),62.13
21,c1ccc(NC[C@@H]2CCC[C@@H]3CN(Cc4csnn4)C[C@@H]32)nc1,24.51

# Reference: ChEMBL document CHEMBL4513216, “Probing the Open Global Health Chemical Diversity Library for Multistage-Active Starting Points for Next-Generation Antimalarials” (ACS Infect Dis, 2020)
